Test results taken from the supplement of paper PMC6555819.

How the values were obtained:
Experiment in all cases: PBM binding z-score (relative to random genomic background probes); higher = stronger binding; sequences stand for … in GC…GCGATTGACAGCGTAGAATGAAGG
[1] = tested on: RARb homodimer (NR concentration 270 nM)
Outline: (§1)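 Ligand-free nuclear receptor dimers were bound for 1 h to custom Agilent 4×180K protein-binding microarrays. Detection used antibodies against each partner (one per run). Binding z-scores rest on regression-normalized fluorescence, with random background probes as the reference.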

[2] = tested on: RARg:RXRa (NR concentration 270 nM, RXRa partner concentration 90 nM)
Outline: as §1

[3] = tested on: RARg homodimer (NR concentration 270 nM)
Outline: as §1

[4] = tested on: RXRa DBDmut IVT, anti-RXR (DBD mutation: RXRa K156A/R161A, NR concentration 90 nM)
Outline: as §1

[5] = tested on: RXRa homodimer (NR concentration 180 nM)
Outline: as §1

[6] = tested on: THRa:RXRa (NR concentration 90 nM, RXRa partner concentration 90 nM)
Outline: as §1

[7] = tested on: THRa homodimer (NR concentration 90 nM)
Outline: as §1

[8] = tested on: VDR homodimer (NR concentration 270 nM)
Outline: as §1

| Sequence | PBM binding z-score [1] | PBM binding z-score [2] | PBM binding z-score [3] | PBM binding z-score [4] | PBM binding z-score [5] | PBM binding z-score [6] | PBM binding z-score [7] | PBM binding z-score [8] |
| --- | --- | --- | --- | --- | --- | --- | --- | --- |
| TTACCAAGGTGAAGGTCGTTGATCCCTCTGTAGA | 1.7 | 1.29 | 1.32 | 0.0227 | 1.7 | 2.34 | 1.1 | 1.15 |
| CCTCGCAGGCCAATCTGGGTCACTCAAGGCTTGA | 2.37 | 1.18 | 1.63 | 0.29 | 0.763 | 3.93 | 0.712 | 0.14 |
| CCTACTGGGCCAAGGCCATTGATCAGTCAAAGCA | 0.497 | -0.179 | -0.0334 | -1.15 | -0.715 | 0.101 | -0.288 | -0.406 |
| TTGCCAAGGTGAAGGTCGTTGATCCCTCTGTAGA | 1.62 | 1.23 | 1.02 | 0.0935 | 1.68 | 2.31 | 0.87 | 0.534 |
| GGAACGAGGGCAAGTTGATAGCAGAGTTTGATGG | 1.67 | 1.68 | 2.25 | 2.42 | 0.781 | 1.3 | 0.0645 | 1.9 |
| ACTATTAGTTGACTTAGGGAAACCGATACGACGC | -0.158 | 0.158 | 0.385 | 0.822 | 0.147 | 0.625 | 0.155 | 0.262 |
| CGTCCAAGCTCAAAGGTCAGTGAAGAGATGACGG | 4.4 | 4.58 | 5.11 | 0.306 | 4.05 | 2.33 | 0.0443 | 0.215 |
| GTACCATGGTGAATAGGTCGTTGATGAGTAGGCG | 0.603 | 0.323 | 0.274 | -0.264 | 0.592 | 0.133 | -0.299 | 0.21 |
| AGAACGAGGGCATTGAGTTGATAGCACGGGTGGC | 1.01 | 1.11 | 1.39 | 3.13 | 1.04 | 1.14 | -0.127 | 5.15 |
| TCTATTAGTTGATTAGGGCAACCGCAACAGCGGA | 0.671 | 0.648 | 0.445 | 0.932 | 0.721 | 0.679 | 0.272 | 0.125 |
| GCTGCTAGGTCAGGTTGATCAGCTAACGGGTACG | 2.24 | 2.65 | 3.71 | 0.558 | 1.14 | 1.73 | 0.499 | 0.442 |
| TCAAATAGGTAAAGGTGAAAGTCGAACGATATGA | 1.73 | 1.78 | 1.49 | 1.55 | 2.33 | 1.32 | -0.328 | 0.351 |
| TCTTGTGGATCAGCAGGTTAAGAAAGCTGGCCAA | 0.366 | -0.0321 | -0.331 | 0.589 | 0.119 | 0.227 | -0.125 | 0.0128 |
| CCGACTGGGACATAAGGTTACCATAAGCCAGCCC | 1.42 | 0.813 | 0.738 | -0.237 | 1.01 | 2.26 | 1.7 | -0.0177 |
